Measurements taken from PubChem BioAssay (NCATS).
Where “and” joins values, the source holds several entries; their conditions need not be identical. Identical values can stand only once. Records with an inconclusive call do not appear. Values without a mark were called inactive. Calls of active or inactive are those of the source. Calls follow the shape of the dose curve; as a rule, active = well fitted cell-killing curve with a large enough effect; inconclusive = small, poorly fitted or top-dose-only effect; inactive = flat fitted curve, though single readings scatter.

Assay: qHTS of pediatric cancer cell lines to identify multiple opportunities for drug repurposing: Primary screen for TC32 cells (AID 1347089); also: nearly all actives have a fitted effect of over 60% in size
Settings: TC32 Ewing sarcoma viability, CellTiter-Glo luminescence, 48 h; series mostly up to 45.8 µM; activity change, negative = cytotoxic: at the top concentration
From the text: Drug repurposing or repositioning has been offered as a strategy for drug development in oncology programs. This approach has special potential for childhood cancers and other rare or orphan diseases, where the expected return on new drug development has been a disincentive to pharmaceuticals.
In this project we exploit the poly-pharmacology of drugs to discover new indications via phenotypic screening of a panel of 19 well-characterized cell lines derived from solid tumors seen in children and adolescents. The goal is to identify approved drugs with previously unrecognized anticancer properties that has the potential to reveal new mechanisms and biological processes involved in carcinogenesis or drug resistance. We employed a titration-based paradigm (quantitative high-throughput screening or qHTS), where all compounds were tested at multiple concentrations for their effect on cell viability. Concentration-response curves (CRCs) were derived directly from the primary screen, and both potency and efficacy values were used to identify compounds with robust bioactivity profiles. We screened the NIH Chemical Genomics Center (NCGC) Pharmaceutical Collection (NPC) and Mechanism Interrogation Plate (MIPE) small molecule collections of approved and investigational compounds against these cell lines; and measured metabolically active cells after 48 hours of compound treatment as a proxy for cell viability.
Assay Submitter: Nathalia J. Martinez, National Center for Advancing Translational Sciences, National Institutes of Health, Rockville, MD, USA; email: natalia.martinez@nih.gov
[1] Shen, M et al. Quantitative high-throughput phenotypic screening of pediatric cancer cell lines identifies multiple opportunities for drug repurposing. Oncotarget 2017 Dec 19;9(4):4758-4772. PMID 29435139.
The cells were obtained from University of North Carolina (UNC), Pediatric Preclinical Testing Program (PPT), and Coriell Institute (CI).
qHTS cell viability assay:
Cells were assayed in growth media at a density of 500-1,000 cells/well. Five microliters of cells were dispensed into 1,536-well, white, solid-bottom, TC-treated plates (Greiner Bio One) using a multidrop dispenser and incubated at 37 degrees C, 5% CO2, under a humidified atmosphere for 5 hours. Twenty-three nanoliters of compounds and controls (neutral control DMSO or positive control bortezomib at final concentration of 2.3 uM) were subsequently transferred by Kalypsys pintool. For primary screens, the MIPE collection was tested at 11-point dilutions (final concentrations range from 0.78 nM to 46 µM) and the NPC collection at 8-point dilutions (final concentrations range from 0.59 nM to 46 µM). Compounds tested in follow-up screens were assayed at 11-point dilutions. Cells were incubated for 48 hours, followed by addition of 3 uL of CellTiter-Glo (Promega). After a 15min incubation at room temperature, samples were analyzed for luminescence intensity using a ViewLux High-throughput CCD imager equipped with clear filters.
% is scaled to controls: 0 for no effect and ±100 for the full control effect; potency is read from the fitted curve at half-maximal effect.

SMILES | activity change, negative = cytotoxic | Potency
CC[C@@H](CO)NC(=O)[C@@H]1C=C2c3cccc4c3c(cn4C)C[C@H]2N(C)C1 | -16.2% | –
O=C1NCN(c2ccccc2)C12CCN(CC1COc3ccccc3O1)CC2 (stereo not given) | -4.97% | –
CC(C)=CCOc1c2occc2cc2ccc(=O)oc12 | 4.01% | –
C[C@]12C/C(=C/O)C(=O)C[C@@H]1CC[C@@H]1[C@@H]2CC[C@@]2(C)[C@H]1CC[C@]2(C)O | 3.48% | –
C[C@]12CCC(=O)C(O)=C1CC[C@@H]1[C@@H]2CC[C@]2(C)C(=O)CC[C@@H]12 | 0.0114% | –
c1ccc(C2CC2)c(OCC2=NCCN2)c1 | 4.04% | –
FC(F)(F)c1cccc(C2=CCN(CCc3ccc4ccccc4c3)CC2)c1 | 8.19% | –
Cn1cc(C2=C(c3cn(C4CCN(Cc5ccccn5)CC4)c4ccccc34)C(=O)NC2=O)c2ccccc21 | – | inactive
O=C(O)c1ccc2[nH]cc(CCCCN3CC=C(c4ccccc4)CC3)c2c1 | 9.39% | –
O=c1oc2ccccc2c(O)c1C(CC(O)c1ccc(-c2ccc(Br)cc2)cc1)c1ccccc1 (stereo not given) | -1.12% | –
C[C@@H]1O[C@@H](O[C@H]2C[C@@H](O)[C@]3(CO)[C@H]4[C@H](O)C[C@]5(C)[C@@H](C6=CC(=O)OC6)CC[C@]5(O)[C@@H]4CC[C@]3(O)C2)[C@H](O)[C@H](O)[C@H]1O | – | 131 nM (active) and 93.8 nM (active)
c1ccc2c(c1)OCC(C1=NCCN1)O2 (stereo not given) | -11.9% | –
CCN(CC)CCN1C(=O)CN=C(c2ccccc2F)c2cc(Cl)ccc21 | 13.4% | –
CC(C)(C)CC(C)(C)c1ccc(O)cc1 | – | inactive
Clc1ccc(COC(Cn2ccnc2)c2ccc(Cl)cc2Cl)cc1 (stereo not given) | 8.23% | –
CC1OC(C)OC(C)O1 (stereo not given) | 4.75% | –
C=CCN1CC[C@]23c4c5ccc(O)c4O[C@H]2C(=O)CC[C@@]3(O)[C@H]1C5 | 16.8% | –
Oc1ccccc1-c1ccccc1 | 8.35% | –
C=C1C[C@@H]2[C@H](CC[C@]3(C)C(=O)CC[C@@H]23)[C@@]2(C)C=CC(=O)C=C12 | -12.1% | –
CC(CCc1ccccc1)NC(C)C(O)c1ccc(O)cc1 (stereo not given) | -4.09% | –

SMILES | activity change, negative = cytotoxic | Potency
O=[N+]([O-])c1cc([As](=O)(O)O)ccc1O | 4.36% | –
CC(=O)Nc1cc([As](=O)(O)O)ccc1O | 12.2% | –
CCC(C(N)=O)N1CCCC1=O (stereo not given) | 6.84% | –
CC(C)NCC(O)c1ccccc1Cl (stereo not given) | 2.95% | –
Cc1ccc(-c2nc3ccc(C)cn3c2CC(=O)N(C)C)cc1 | 9.51% | –
CC(C)CC(N(C)C)C1(c2ccc(Cl)cc2)CCC1 (stereo not given) | – | inactive
Clc1ccc(CCC(Cn2ccnc2)Sc2c(Cl)cccc2Cl)cc1 (stereo not given) | 5.97% | –
CCOP(=S)(OCC)Oc1cc(C)nc(C(C)C)n1 | 15.6% | –
NCC1(CC(=O)O)CCCCC1 | – | inactive
COc1ccc(Cc2nccc3cc(OC)c(OC)cc23)cc1OC | -1.21% | –
OCCOc1ccccc1 | 14.3% | –
CN(C)CCc1ccc(O)cc1 | – | inactive
Oc1cc(Cl)ccc1Oc1ccc(Cl)cc1Cl | 1.84% | –
CN(C)[C@@H]1C(=O)C(C(N)=O)=C(O)[C@@]2(O)C(=O)C3=C(O)c4c(O)cccc4[C@@](C)(O)[C@H]3C[C@@H]12 | – | inactive
CC1=C2C[C@@H]3[C@@H](CC=C4C[C@@H](O)CC[C@@]43C)[C@@H]2CC[C@]12O[C@H]1C[C@H](C)CN[C@H]1[C@H]2C | 0.23% | –
Cc1cc(SCc2sc(-c3ccc(C(F)(F)F)c(F)c3)nc2C)ccc1OCC(=O)O | 5.97% | –
NCCc1cc(O)c(O)cc1O | 11.9% | –
Cc1ccc(S(=O)(=O)N[C@@H](CCCCN)C(=O)CCl)cc1 | -1.84% | –
Cc1ccc2c(c1)C1CN(C)CCC1N2 (stereo not given) | -2.52% [at 16 µM] | –
CC(C)(N)Cc1ccc(Cl)cc1 | -3.67% | –
